Assay results taken from PubChem BioAssay.
Where “and” joins values, the source holds several entries; their conditions need not be identical. Equal entries are not always repeated. Calls of active or inactive are those of the source. Unless noted, no stated cut-off is given here; in the data, active means parasite load remaining mostly below about 12% (no sharp cut-off); inactive means mostly above about 10%.

Tests used:
[1] = liver-stage malaria parasite growth inhibition, primary screen, cell-based, HepG2, luciferase luminescence, HepG2 viability (AID 624349);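 further: 100% = mean of DMSO negative control wells on the same plate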; settings: P. berghei liver stage in HepG2, luciferase luminescence, concentration not given here; parasite load remaining: stronger effect = lower value; viability: measured here: HepG2 viability without parasites
[2] = system: Hepatitis C virus NS3 helicase; experiment: HCV NS3 helicase inhibitors, primary screen, biochemical, fluorescence polarization, LOPAC1280 library (AID 687035; in the data active means inhibition above about 37%); settings: Purified HCV NS3 helicase, Cy5-dT15 ssDNA binding fluorescence polarization; stronger effect = higher value; concentration not given here
[3] = Cy5 fluorescence quenching or enhancement artefacts, artefact control for HCV NS3 helicase inhibitor project, biochemical, LOPAC1280 (AID 687037; call rule not given here); settings: Cy5-DNA-NS3h complex fluorescence interference counterscreen
[4] = stimulators of nuclear beta-catenin in C2C12, primary screen, imaging, WNT3A-conditioned medium, mouse C2C12, NPC library (AID 1117326; in the data active means nuclear beta-catenin stimulation mostly above about 4.2%, no sharp cut-off; inactive means mostly below about 10%); settings: stronger effect = higher value

| SMILES | parasite load remaining [1] | viability [1] | inhibition [2] | fluorescence ratio (interference) [3] | nuclear beta-catenin stimulation ([4]; at 10 µM) | nuclear beta-catenin stimulation ([4]; stimulation, at 2 µM) [%] |
| --- | --- | --- | --- | --- | --- | --- |
| CN(C)CCCN1c2ccccc2Sc2ccccc21 | 72.2% (inactive) and 44.2% (inactive) and 20.3% (inactive) | 85.1% and 62.8% and 90.9% | -9% (inactive) | 0.9 (inactive) | 2.1% (inactive) | 1.6 |
| CCCCC1C(=O)N(c2ccccc2)N(c2ccccc2)C1=O | 85.8% (inactive) and 69.9% (inactive) and 33.4% (inactive) | 73% and 101% and 70.5% | -4% (inactive) | 1 (inactive) | -2% (inactive) | -0.9 |
| C[n+]1cc2c3c(ccc2c2ccc4cc5c(cc4c21)OCO5)OCO3 | -0.155% (inactive) and -0.085% (inactive) | 0.535% and 0% | -2% (inactive) | 1 (inactive) | 32.4% (inactive) | 1.3 |
| CC(=O)Oc1ccccc1C(=O)O | 80.4% (inactive) and 75.4% (inactive) and 33.3% (inactive) | 71.3% and 95.3% and 127% | -3% (inactive) | 1 (inactive) | -0.3% (inactive) | 0.2 |
| Cc1ccc(C(=O)Nc2ccc(S(=O)(=O)O)c3cc(S(=O)(=O)O)cc(S(=O)(=O)O)c23)cc1NC(=O)c1cccc(NC(=O)Nc2cccc(C(=O)Nc3cc(C(=O)Nc4ccc(S(=O)(=O)O)c5cc(S(=O)(=O)O)cc(S(=O)(=O)O)c45)ccc3C)c2)c1 | 42.8% (inactive) and 57% (inactive) | 89.5% and 106% | 96% (active) | 1 (inactive) | -3.6% (inactive) | -0.5 |
| CNC[C@H](O)c1cccc(O)c1 | 64.7% (inactive) and 44.2% (inactive) | 77.3% and 99.6% | -1% (inactive) | 1 (inactive) | 1.9% (inactive) | 1.7 |
| Cc1scc2c1N(C(=O)CN1CCN(C)CC1)c1ccccc1NC2=O | 42.9% (inactive) and 96% (inactive) and 50.1% (inactive) | 49.7% and 86.8% and 142% | -3% (inactive) | 1 (inactive) | 1% (inactive) | 1.6 |
| Clc1ccc(C(c2ccccc2Cl)C(Cl)Cl)cc1 (stereo not drawn) | 2.27% (inactive) | 80.1% | -4% (inactive) | 0.9 (inactive) | 4.5% (inactive) | 0.2 |
